Assay [1] has as its target Nuclear receptor ROR-gamma (Homo sapiens) (UniProt P51449). As to the kind of experiment: qHTS assay to identify small molecule antagonists of the retinoid-related orphan receptor gamma (ROR-gamma) signaling pathway (AID 1159521; also: nearly all actives have a fitted effect of over 50% in size; also: potency is read from the fitted curve at half-maximal effect). The method in brief: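 Readout: ONE-Glo luciferase luminescence, 30 min at room temperature. System: Tet-on RORγ CHO, RORE-LUC. Sequence: compound 2 h, doxycycline 1 uM final, 16 h at 37 C.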
For orientation: qHTS replaces the single test concentration by a dilution series.

The nature of assay [2]: qHTS assay to identify small molecule agonists of the AP-1 signaling pathway - cell viability counter screen (AID 1159525; calls by dose curve; also: nearly all actives have a fitted effect of over 55% in size; also: potency is read from the fitted curve at half-maximal effect). An outline of the steps: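 Same-well cytotoxicity counter screen of the Tox21 10K library in ME-180 cells. The readout is ATP-dependent luminescence after 5 h compound treatment. Data are normalised to DMSO and tetra n-octyl ammonium bromide controls.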

Assay [3] in a line: qHTS assay to identify small molecule agonists of the AP-1 signaling pathway (AID 1159526; calls by dose curve).
The nature of assay [4]: qHTS assay to identify small molecule antagonists of the retinoid acid receptor (RAR) signaling pathway - cell viability counter screen (AID 1159551). Also: nearly all actives have a fitted effect of over 35% in size. Also: potency is read from the fitted curve at half-maximal effect. An outline of the steps:
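Cytotoxicity counter screen: ATP content quantified by CellTiter-Glo luminescence in C3RL4 cells treated 6 hr at 37 C with compound and retinol (1 uM final). Cells plated at 1,000/well and cultured overnight before dosing.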

The target of assay [5] is Luciferin 4-monooxygenase (Photinus pyralis) (UniProt P08659). The assay can be described thus: qHTS assay to identify small molecule inhibitors of firefly luciferase (AID 1224835). Also: nearly all actives have a fitted effect of over 25% in size. Also: potency is read from the fitted curve at half-maximal effect. The method in brief:
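Biochemical qHTS: compounds run as interplate titrations against purified firefly enzyme, with D-luciferin and ATP each at its KM concentration. Light output recorded by CCD imaging.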

Assay [6] in a line: qHTS assay to identify small molecule agonists of the constitutive androstane receptor (CAR) signaling pathway - cell viability counter screen (AID 1224836). Also: nearly all actives have a fitted effect of over 45% in size. Also: potency is read from the fitted curve at half-maximal effect. The method in brief:
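Fluorescence from CellTiter-Fluor indicates live cells after 23 h exposure. The human hepatoma line expresses hCAR and a CYP2B6-2.2kb reporter. Incubation medium contains 0.75 uM PK11195 (final).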

Assay [7] in a line: qHTS assay to identify small molecule antagonists of the constitutive androstane receptor (CAR) signaling pathway - cell viability counter screen (AID 1224837). Also: nearly all actives have a fitted effect of over 45% in size. Also: potency is read from the fitted curve at half-maximal effect. The method in brief:
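Cytotoxicity counter-screen: CellTiter-Fluor fluorescence after 23 h compound exposure (15-point qHTS) in double-stable HepG2-CYP2B6-hCAR cells, with 50 nM CITCO added.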

The target of assay [8] is Nuclear receptor subfamily 1 group I member 3 (Homo sapiens) (UniProt Q14994). As to the kind of experiment: qHTS assay to identify small molecule agonists of the constitutive androstane receptor (CAR) signaling pathway (AID 1224839). Also: nearly all actives have a fitted effect of over 15% in size. Also: potency is read from the fitted curve at half-maximal effect. An outline of the steps: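 Stable hCAR/CYP2B6-2.2kb HepG2 line in DMEM with 10% FBS; compounds (15 concentrations) and 0.75 uM PK11195 final, 24 h at 37 C/5% CO2, then ONE-Glo luminescence after 30 min.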

Assay [9] can be described thus: qHTS assay to identify small molecule agonists of the RXR signaling pathway - cell viability counter screen (AID 1159529). Also: nearly all actives have a fitted effect of over 50% in size. Also: potency is read from the fitted curve at half-maximal effect. The method in brief: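 Tox21 10K compounds were tested for cytotoxicity against GeneBLAzer RXR-alpha HEK 293T cells grown in 2% charcoal-stripped FBS. Exposure lasted 16 hr at 37 C, 5% CO2; viability read by CellTiter-Glo luminescence.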
Assay [10] can be described thus: qHTS assay to identify small molecule antagonists of the retinoic acid receptor (RAR) signaling pathway (AID 1159552; also: nearly all actives have a fitted effect of over 50% in size; also: potency is read from the fitted curve at half-maximal effect). An outline of the steps:
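Overnight-plated C3RL4 reporter cells get compound, then retinol to 1 uM final; plates sit 6 hr at 37 C, 5% CO2. A luciferase reagent is added and light output recorded after 30 min at room temperature.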

Assay [11] is described as follows: qHTS assay to identify small molecule antagonists of the estrogen related receptor (ERR) signaling pathway from Tox21 library - cell viability counter screen (AID 1224834). Also: nearly all actives have a fitted effect of over 30% in size. Also: potency is read from the fitted curve at half-maximal effect. The method in brief:
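CellTiter-Fluor fluorescence, read after 30 min at 37 C, measures viability of ERR cells. Cells plated at 2,000/well and incubated 6 h before pin-tool compound addition, then exposed 17.5 hours at 37 C.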

Assay [12] deals with Nuclear receptor subfamily 1 group I member 3 (Homo sapiens) (UniProt Q14994). As to the kind of experiment: qHTS assay to identify small molecule antagonists of the constitutive androstane receptor (CAR) signaling pathway (AID 1224838).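 Also: HepG2 cells stably expressing hCAR with CYP2B6 luciferase reporter stimulated by CITCO; nearly all actives have a fitted effect of over 40% in size.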 Also: potency is read from the fitted curve at half-maximal effect. The method in brief:
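Antagonism measured as luciferase signal (ONE-Glo, 30 min, room temperature) in CAR-stimulated cells: HepG2-CYP2B6-hCAR double-stable line exposed 24 hr at 37 C to compound in a 15-point series plus 50 nM CITCO.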

Assay [13] in a line: qHTS assay to identify small molecule agonists of the retinoic acid receptor (RAR) signaling pathway (AID 1159553). Also: potency is read from the fitted curve at half-maximal effect. The method in brief:
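Luminescence was measured 30 min after luciferase reagent addition at room temperature. Before that, C3RL4 reporter cells (1,000 per well, plated overnight) were treated with compound for 6 hr at 37 C and 5% CO2.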

Assay [14] in a line: qHTS assay to identify small molecule antagonists of the estrogen related receptor (ERR) signaling pathway - cell viability counter screen (AID 1224818). Also: series mostly up to about 46 µM. An outline of the steps: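 Cytotoxicity counter screen: fluorescence from CellTiter-Fluor, added after 17.5 h compound exposure at 37 C and read 30 min later. ERR cell line seeded at 2,000 cells/well, preincubated 6 h before dosing.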

The nature of assay [15]: qHTS assay to identify small molecule antagonists of the estrogen related receptor signaling pathway with the pleiotropic PPARgamma coactivator (PGC) cell viability counter screen (AID 1224822; also: series mostly up to about 46 µM). The method in brief: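 Viability counter-screen read by fluorescence intensity after 30 min with CellTiter-Fluor at 37 C; PGC/ERR reporter cells were exposed to compounds for 17.5 h at 37 C following a 6 h preincubation.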

The target of assay [16] is Retinoic acid receptor RXR-alpha (Homo sapiens) (UniProt P19793). As to the kind of experiment: qHTS assay to identify small molecule agonists of the RXR signaling pathway (AID 1159527; calls by dose curve; also: nearly all actives have a fitted effect of over 35% in size). An outline of the steps:
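Reporter activation is measured as beta-lactamase activity via FRET substrate cleavage (emission 460/530 nm) in HEK 293T cells expressing an RXR-alpha-driven bla construct, following 16 hr compound exposure at 37 C.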

SMILES strings stand for the structures. Results filed as inconclusive are left out. A number with no mark means an inactive call. Active and inactive are the calls of the source. Unless noted, calls follow the shape of the dose curve; as a rule, active = well fitted curve in the direction sought with a large enough effect in the repeat runs; inconclusive = weak or mixed curves; inactive = no such curve, though single readings can be large; an effect the other way counts as inactive or inconclusive.

Chain of Nuclear receptor subfamily 1 group I member 3 (Homo sapiens) (Q14994 whole entry, looked up): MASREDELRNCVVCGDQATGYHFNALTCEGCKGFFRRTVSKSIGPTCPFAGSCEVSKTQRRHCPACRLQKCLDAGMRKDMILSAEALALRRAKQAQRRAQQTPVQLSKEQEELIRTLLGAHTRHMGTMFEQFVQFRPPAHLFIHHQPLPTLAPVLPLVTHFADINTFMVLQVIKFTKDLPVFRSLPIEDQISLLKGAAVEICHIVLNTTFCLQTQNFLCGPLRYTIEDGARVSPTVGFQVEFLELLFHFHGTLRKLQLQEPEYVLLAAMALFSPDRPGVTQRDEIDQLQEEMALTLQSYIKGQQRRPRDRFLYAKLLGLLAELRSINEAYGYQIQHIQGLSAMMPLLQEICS
Chain of Luciferin 4-monooxygenase (Photinus pyralis) (P08659 whole entry, looked up): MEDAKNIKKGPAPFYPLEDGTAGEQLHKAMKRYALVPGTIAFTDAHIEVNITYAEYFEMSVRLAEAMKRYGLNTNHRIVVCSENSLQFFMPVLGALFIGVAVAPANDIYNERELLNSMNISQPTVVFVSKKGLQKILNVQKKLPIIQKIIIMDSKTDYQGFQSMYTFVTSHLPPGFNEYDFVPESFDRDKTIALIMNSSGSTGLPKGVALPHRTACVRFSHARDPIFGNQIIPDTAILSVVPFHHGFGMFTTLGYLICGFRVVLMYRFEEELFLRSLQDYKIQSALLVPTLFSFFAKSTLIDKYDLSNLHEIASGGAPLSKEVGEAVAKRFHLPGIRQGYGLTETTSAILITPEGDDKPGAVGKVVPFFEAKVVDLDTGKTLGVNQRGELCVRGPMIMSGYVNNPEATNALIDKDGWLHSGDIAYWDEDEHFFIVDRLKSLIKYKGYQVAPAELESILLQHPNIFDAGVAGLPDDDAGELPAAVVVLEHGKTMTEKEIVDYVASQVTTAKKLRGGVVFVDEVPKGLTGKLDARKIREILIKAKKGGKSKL
Chain of Retinoic acid receptor RXR-alpha (Homo sapiens) (P19793 whole entry, looked up): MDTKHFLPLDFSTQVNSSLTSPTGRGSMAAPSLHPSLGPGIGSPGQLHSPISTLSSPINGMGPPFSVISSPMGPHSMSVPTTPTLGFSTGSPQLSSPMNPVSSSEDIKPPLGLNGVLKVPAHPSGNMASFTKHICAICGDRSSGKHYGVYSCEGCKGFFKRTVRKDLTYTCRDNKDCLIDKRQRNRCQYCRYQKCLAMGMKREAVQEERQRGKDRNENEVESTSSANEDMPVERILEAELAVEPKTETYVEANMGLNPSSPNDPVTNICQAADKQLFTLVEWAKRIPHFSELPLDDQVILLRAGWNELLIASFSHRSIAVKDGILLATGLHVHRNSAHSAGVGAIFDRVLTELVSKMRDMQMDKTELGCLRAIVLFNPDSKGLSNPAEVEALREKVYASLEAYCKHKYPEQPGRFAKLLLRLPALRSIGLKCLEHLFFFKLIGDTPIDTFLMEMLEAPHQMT

As for `O=C(NCc1ncc(C(F)(F)F)cc1Cl)c1c(Cl)cccc1Cl`, in assay [1], the Potency is 12.2 µM (active). In addition, the Potency result in assay [2], in assay [3], in assay [4], in [5], in [6] and in [7] was “inactive” in each case. The Potency result in [8] was “inactive”.

Turning to `CN(C)CCOc1ccc(/C(=C(/CCCl)c2ccccc2)c2ccccc2)cc1`, the Potency in assay [1] is 22.8 µM (active); in assay [2], 36.4 µM (active); in assay [9] it was 18.3 µM (active); in assay [4] it was 51 µM (active); in assay [10] it was 57.2 µM (active); in assay [11], 51 µM (active). Also, the Potency result in assay [5] and in assay [8] was “inactive” in each case.

Take `[Cl][Dy]([Cl])[Cl]`: the Potency result in [1], in assay [2], in [9], in assay [4], in assay [11] and in assay [6] was “inactive” each time. Moreover, the Potency result in assay [7], in assay [12] and in assay [8] was “inactive” each time. Moreover, the Potency in [5] is 28.3 µM (active).

For the compound `O=C1C=CC(=O)N1c1cccc(N2C(=O)C=CC2=O)c1`, the Potency is 3.86 µM (active) in assay [1]; 13.8 µM (active) in assay [2]; 11 µM (active) in assay [9]; 21.7 µM (active) in [4]; 10.9 µM (active) in assay [10]; 54.5 µM (active) in assay [11]. Besides, the Potency in assay [6] and in assay [7] was 61.1 µM (active) each time. Besides, in [8], the Potency entry was “inactive”.

As for `CC1=C(/C=C/C(C)=C/C=C/C(C)=C\C(=O)O)C(C)(C)CCC1`, the Potency result in assay [1], in assay [2], in assay [3], in assay [4], in assay [10] and in [14] was “inactive” each time. In addition, the Potency entry in assay [15], in [11], in [6], in assay [7] and in assay [12] was “inactive” each time. Also, the Potency was 0.0194 µM (active) in assay [13], 63.5 µM (active) in assay [5] and 27.4 µM (active) in [8].

For `[Cl][Eu]([Cl])[Cl]`, the Potency result in assay [1], in assay [2], in assay [9], in assay [4], in assay [11] and in [6] was “inactive” each time. In [7], the Potency result is “inactive”. Further, in [5], the Potency is 31.7 µM (active).

As for `O=C1OC(O)C(C(Cl)Cl)=C1Cl` (stereo not given), in [1], the Potency is 14.1 µM (active). Moreover, the Potency result in assay [2], in assay [4], in assay [5], in assay [6] and in [7] was “inactive” each time.

`Clc1cccc(Cl)n1`: the Potency entry in assay [1], in assay [2], in assay [16], in [9], in [4] and in [11] was “inactive” in each case. Also, the Potency result in [5], in assay [6], in [7], in [12] and in assay [8] was “inactive” each time.

As to `CCOC(=O)C1=NN(c2ccc(Cl)cc2Cl)C(C)(C(=O)OCC)C1` (stereo not given), the Potency in assay [1] was 30.6 µM (active). For the same compound, the Potency result in assay [2], in assay [9], in assay [4], in [10], in assay [5] and in assay [6] was “inactive” in each case. Moreover, the Potency entry in assay [7] was “inactive”.

On to `C=C(C)CCO`, for which the Potency result in [1], in [2], in assay [9], in assay [4], in assay [11] and in assay [5] was “inactive” each time. The Potency result in assay [6] and in [7] was “inactive” throughout.

Take `CN[C@H]1CC[C@@H](c2ccc(Cl)c(Cl)c2)c2ccc(S(N)(=O)=O)cc21`: the Potency is 54.5 µM (active) in assay [1]; 27.5 µM (active) in assay [9]; 68.6 µM (active) in assay [11]; 61.1 µM (active) in assay [6]; 61.1 µM (active) in [7]; 61.1 µM (active) in assay [12]. Also, the Potency entry in assay [2], in assay [4], in assay [5] and in [8] was “inactive” throughout.

Turning to `C=Cc1ccc(O)c(OC)c1`, the Potency result in [1], in assay [2], in [16], in [9], in assay [4] and in assay [11] was “inactive” in each case. Moreover, the Potency entry in assay [5], in assay [6], in [7] and in assay [8] was “inactive” in each case.

The record behind these values is PubChem BioAssay (Tox21).
